Source: PubChem BioAssay (NCI)
This is part of a sample that, as a whole, favours compounds with a hit. Of some 83,000 tested, about 20% had one in any assay.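 48-hour exposure, single concentration, 96-well plates; percent growth endpoint where 0 means no net growth. Active: below 10.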 The source made the active and inactive calls.

How the values were obtained:
Assay in all cases: NCI-60 one-dose screen, 48 h (100 = growth as untreated, 0 = no growth, -100 = all killed)
Details in all cases: 10 µM unless noted
NCI-H23 lung = tested on: NCI-H23 lung
NCI-H226 lung = tested on: NCI-H226 lung
NCI-H322M lung = tested on: NCI-H322M lung
HOP-62 NSCLC = tested on: HOP-62 NSCLC
NCI-H460 lung = tested on: NCI-H460 lung
HOP-92 NSCLC = tested on: HOP-92 NSCLC
NCI-H522 lung = tested on: NCI-H522 lung
A549/ATCC NSCLC = tested on: A549/ATCC NSCLC
786-0 renal = tested on: 786-0 renal
COLO 205 colon = tested on: COLO 205 colon
DU-145 prostate = tested on: DU-145 prostate
K-562 leukemia = tested on: K-562 leukemia
MALME-3M melanoma = tested on: MALME-3M melanoma
MDA-MB-231 breast = tested on: MDA-MB-231 breast
RXF 393 renal = tested on: RXF 393 renal
SF-268 CNS = tested on: SF-268 CNS
SF-295 CNS = tested on: SF-295 CNS
SF-539 CNS = tested on: SF-539 CNS
UACC-257 melanoma = tested on: UACC-257 melanoma
M14 melanoma = tested on: M14 melanoma

Measured: growth

CN1c2ccccc2S(=O)(=O)n2c(SCC(=O)Nc3nc4ccc(F)cc4s3)nnc21
active: RXF 393 renal -23.2%
inactive: NCI-H23 lung 97.4% | NCI-H226 lung 113% | NCI-H322M lung 93.1% | HOP-62 NSCLC 103% | NCI-H460 lung 103% | HOP-92 NSCLC 84.7% | NCI-H522 lung 72.2% | A549/ATCC NSCLC 82.8% | 786-0 renal 112% | COLO 205 colon 114% | DU-145 prostate 125% | K-562 leukemia 116% | MALME-3M melanoma 98.8% | MDA-MB-231 breast 103% | SF-268 CNS 105% | SF-295 CNS 124% | SF-539 CNS 108% | UACC-257 melanoma 86.2% | M14 melanoma 100%

COc1ccc(N=C2NN=C(c3c[nH]c4ccccc34)CS2)cc1OC
active: NCI-H522 lung -34.1% | SF-295 CNS -31.9%
inactive: NCI-H23 lung 67.7% | NCI-H226 lung 80.6% | NCI-H322M lung 70% | HOP-62 NSCLC 50.5% | NCI-H460 lung 26.9% | HOP-92 NSCLC 19.6% | A549/ATCC NSCLC 55% | 786-0 renal 54.8% | COLO 205 colon 57.9% | DU-145 prostate 65.9% | K-562 leukemia 36.6% | MALME-3M melanoma 69.3% | MDA-MB-231 breast 55.4% | RXF 393 renal 68.6% | SF-268 CNS 56.2% | SF-539 CNS 51.8% | UACC-257 melanoma 77.4% | M14 melanoma 34%

COc1ccc(-c2cc(C(=O)N3N=C(c4ccc(N)cc4)CC3c3ccc(Cl)cc3)c3ccccc3n2)cc1 (stereo not given)
inactive: NCI-H23 lung 48.1% | NCI-H226 lung 76.5% | NCI-H322M lung 52.4% | HOP-62 NSCLC 36.3% | NCI-H460 lung 12.8% | HOP-92 NSCLC 45.4% | A549/ATCC NSCLC 16.9% | 786-0 renal 25.4% | DU-145 prostate 13.9% | MALME-3M melanoma 79% | MDA-MB-231 breast 44.2% | RXF 393 renal 21.6% | SF-268 CNS 35% | SF-295 CNS 21.6% | UACC-257 melanoma 55.2%
active: NCI-H522 lung -3.25% | COLO 205 colon 2.76% | K-562 leukemia 7.4% | SF-539 CNS 5.56% | M14 melanoma 9.68%

C=CN(C(=O)N1CCN(c2cc3c(cc2F)c(=O)c(C(=O)O)cn3C2CC2)CC1)c1nc(-c2ccccc2)cs1
inactive: NCI-H23 lung 101% | NCI-H226 lung 98.1% | NCI-H322M lung 84.1% | HOP-62 NSCLC 98.4% | NCI-H460 lung 104% | HOP-92 NSCLC 90.6% | NCI-H522 lung 81.4% | A549/ATCC NSCLC 102% | 786-0 renal 90.1% | COLO 205 colon 98.5% | DU-145 prostate 107% | K-562 leukemia 94.8% | MALME-3M melanoma 107% | MDA-MB-231 breast 90.4% | RXF 393 renal 103% | SF-268 CNS 99.4% | SF-295 CNS 95.7% | SF-539 CNS 96.5% | UACC-257 melanoma 100% | M14 melanoma 105%

CCOC(=O)C1=C(CCl)N(C)C(=O)NC1c1ccc2c(c1)OCO2 (stereo not given)
inactive: NCI-H23 lung 70.7% | NCI-H226 lung 77% | NCI-H322M lung 85% | HOP-62 NSCLC 74.7% | NCI-H460 lung 72.1% | HOP-92 NSCLC 53.9% | NCI-H522 lung 32.7% | A549/ATCC NSCLC 87.5% | 786-0 renal 53.9% | COLO 205 colon 69.1% | DU-145 prostate 33.4% | K-562 leukemia 16.7% | MALME-3M melanoma 65% | MDA-MB-231 breast 65.3% | RXF 393 renal 41.3% | SF-268 CNS 91.6% | SF-295 CNS 95.1% | SF-539 CNS 32.5% | UACC-257 melanoma 59.5% | M14 melanoma 42.1%

CN(C)CCCn1c2c(c3cnccc3c1=O)C(=O)c1ccccc1-2
inactive: A549/ATCC NSCLC 11.3%
active: NCI-H23 lung -10.7% | NCI-H226 lung -13.8% | NCI-H322M lung -7.53% | HOP-62 NSCLC -1.96% | NCI-H460 lung -27.2% | HOP-92 NSCLC -9.59% | NCI-H522 lung -28.2% | 786-0 renal -4.55% | COLO 205 colon -25% | DU-145 prostate -16.9% | K-562 leukemia 3.18% | MALME-3M melanoma -45.7% | MDA-MB-231 breast 0.187% | RXF 393 renal -28.4% | SF-268 CNS -3.3% | SF-295 CNS 6.47% | SF-539 CNS -6.26% | UACC-257 melanoma -26.8% | M14 melanoma -47.9%

Cn1c(C#N)ccc1-c1ccc(F)c(NC(=O)c2ccc(F)cc2)c1
inactive: NCI-H23 lung 80.6% | NCI-H226 lung 105% | NCI-H322M lung 97.9% | HOP-62 NSCLC 75.8% | NCI-H460 lung 80.2% | HOP-92 NSCLC 70.5% | NCI-H522 lung 76.2% | A549/ATCC NSCLC 83.2% | 786-0 renal 84.8% | COLO 205 colon 90.9% | DU-145 prostate 94.3% | K-562 leukemia 23.6% | MALME-3M melanoma 91.2% | MDA-MB-231 breast 73.7% | RXF 393 renal 85.3% | SF-268 CNS 81.9% | SF-295 CNS 68.8% | SF-539 CNS 73.8% | UACC-257 melanoma 107% | M14 melanoma 59.8%

Ic1ccc(Nc2nc3nonc3nc2Nc2ccc(I)cc2)cc1
inactive: NCI-H322M lung 10.9% | DU-145 prostate 22.7% | SF-268 CNS 20.8% | SF-539 CNS 17%
active: NCI-H23 lung 1.49% | NCI-H226 lung 0.546% | HOP-62 NSCLC -18.3% | NCI-H460 lung 3.11% | HOP-92 NSCLC -16.4% | NCI-H522 lung -20.2% | A549/ATCC NSCLC 4.13% | 786-0 renal 8.27% | COLO 205 colon -62.7% | K-562 leukemia 4.38% | MALME-3M melanoma -17.9% | MDA-MB-231 breast -5.93% | RXF 393 renal -0.305% | SF-295 CNS -47.6% | UACC-257 melanoma -29.7% | M14 melanoma 2.71%

O=C(N/N=C/c1ccc(Cl)cc1)c1ccc(NC(=O)c2ccccn2)cc1
active: NCI-H460 lung 4.21% | 786-0 renal 4.44%
inactive: NCI-H23 lung 54.5% | NCI-H226 lung 42.8% | NCI-H322M lung 66.4% | HOP-62 NSCLC 59.4% | HOP-92 NSCLC 51.6% | NCI-H522 lung 73.3% | A549/ATCC NSCLC 26.1% | COLO 205 colon 59.1% | DU-145 prostate 60.7% | K-562 leukemia 61% | MALME-3M melanoma 44.9% | MDA-MB-231 breast 41.4% | RXF 393 renal 64.7% | SF-268 CNS 70.5% | SF-295 CNS 56.4% | SF-539 CNS 46% | UACC-257 melanoma 63.3% | M14 melanoma 55.4%

COc1ccc2c(O)c(/C=C3\N=Nc4ncccc43)oc2c1C[C@@H]1CCNC[C@H]1F
active: NCI-H23 lung -33.1% | NCI-H226 lung -4.38% | NCI-H322M lung 3.89% | HOP-62 NSCLC -30.5% | NCI-H460 lung -51.2% | NCI-H522 lung -28.5% | A549/ATCC NSCLC -24.1% | 786-0 renal -78.3% | COLO 205 colon -71.9% | DU-145 prostate -19.7% | K-562 leukemia -26.4% | MALME-3M melanoma -31.2% | MDA-MB-231 breast -40% | RXF 393 renal -68.1% | SF-268 CNS -31.1% | SF-295 CNS 0.571% | SF-539 CNS -48.2% | M14 melanoma -70.3%
inactive: HOP-92 NSCLC 98.7% | UACC-257 melanoma 13.7%

CC1=C2[C@@H](CC1)[C@]1(C)O[C@@](C3CCNCC3)(C[C@H]1OC(=O)CO)[C@H]2OC(=O)/C=C/c1ccccc1
inactive: NCI-H23 lung 84.9% | NCI-H226 lung 92.3% | NCI-H322M lung 105% | HOP-62 NSCLC 94.5% | NCI-H460 lung 94.1% | HOP-92 NSCLC 71.8% | NCI-H522 lung 83.6% | A549/ATCC NSCLC 92.2% | 786-0 renal 86.2% | COLO 205 colon 87.2% | DU-145 prostate 101% | K-562 leukemia 62.9% | MALME-3M melanoma 81% | MDA-MB-231 breast 107% | RXF 393 renal 65.4% | SF-268 CNS 87.7% | SF-295 CNS 90.9% | SF-539 CNS 91.5% | UACC-257 melanoma 85% | M14 melanoma 83.6%

O=C(/C=C/C12c3ccccc3C(c3ccccc31)C1C(=O)NC(=O)C12)c1ccco1 (stereo not given)
inactive: NCI-H23 lung 28.7% | NCI-H226 lung 81.6% | NCI-H322M lung 30.2% | HOP-62 NSCLC 17.7% | NCI-H460 lung 11% | HOP-92 NSCLC 24% | NCI-H522 lung 17% | A549/ATCC NSCLC 55.4% | 786-0 renal 41.1% | COLO 205 colon 45.8% | K-562 leukemia 12.9% | MALME-3M melanoma 49.3% | MDA-MB-231 breast 40.3% | SF-268 CNS 28.7% | SF-295 CNS 41.9% | SF-539 CNS 30.8% | UACC-257 melanoma 44.9% | M14 melanoma 46.6%
active: DU-145 prostate -0.301% | RXF 393 renal 1.72%

c1ccc(Nc2nc3c(s2)CCc2c[nH]cc2-3)nc1
inactive: NCI-H23 lung 91.1% | NCI-H226 lung 74.7% | NCI-H322M lung 90.5% | HOP-62 NSCLC 92.7% | NCI-H460 lung 100% | HOP-92 NSCLC 88.9% | A549/ATCC NSCLC 91.6% | 786-0 renal 105% | COLO 205 colon 98.4% | DU-145 prostate 103% | K-562 leukemia 66.3% | MALME-3M melanoma 92.5% | MDA-MB-231 breast 82.7% | RXF 393 renal 104% | SF-268 CNS 92.5% | SF-295 CNS 107% | SF-539 CNS 106% | UACC-257 melanoma 88.7% | M14 melanoma 102%
active: NCI-H522 lung -49.9%
